Source: PubChem BioAssay (NCATS)
“And” between values parts separate entries of the source, which are not always exact repeats. Identical values can stand only once. Inconclusive results are not listed. The source made the active and inactive calls. Unless noted, calls follow the shape of the dose curve; as a rule, active = well fitted curve in the direction sought with a large enough effect; inconclusive = small, poorly fitted or top-dose-only effect, or another doubt; inactive = no such curve, though single readings can be large; an effect the other way counts as inactive or inconclusive.

What was measured:
[1] = molecular target: Peptidyl-prolyl cis-trans isomerase NIMA-interacting 1 (Homo sapiens) (UniProt Q13526); assay: qHTS Validation Assay to Find Inhibitors of Pin1 (AID 504536; active = well fitted inhibition curve with a large enough effect in the polarisation, with a control signal flat, not every such curve was filed as active; the % refers to the polarisation;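 also: 0% = full Pin1 enzyme wells and -100% = no-enzyme wells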)
Chain of Peptidyl-prolyl cis-trans isomerase NIMA-interacting 1 (Homo sapiens) (Q13526 whole entry, looked up): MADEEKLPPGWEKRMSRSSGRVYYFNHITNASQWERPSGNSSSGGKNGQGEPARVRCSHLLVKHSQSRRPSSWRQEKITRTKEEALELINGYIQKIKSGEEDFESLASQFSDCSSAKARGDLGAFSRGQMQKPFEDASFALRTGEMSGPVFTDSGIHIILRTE
Outline: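 Fluorescence polarization competition: compounds (titration) displace HiFluor-488-labeled Pin1-1b peptide from Pin1 (0.3 uM final) in pH 7.5 HEPES buffer with DTT, 10 min at room temperature; %Activity normalized to no-enzyme wells, curves fitted.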

[2] = molecular target: Phosphoglycerate kinase, glycosomal (Trypanosoma brucei brucei) (UniProt P07378); assay: qHTS Validation Assay to Find Inhibitors of Phosphoglycerate Kinase (AID 504547); also: potency is read from the fitted curve at half-maximal effect
Chain of Phosphoglycerate kinase, glycosomal (Trypanosoma brucei brucei) (P07378 whole entry, looked up): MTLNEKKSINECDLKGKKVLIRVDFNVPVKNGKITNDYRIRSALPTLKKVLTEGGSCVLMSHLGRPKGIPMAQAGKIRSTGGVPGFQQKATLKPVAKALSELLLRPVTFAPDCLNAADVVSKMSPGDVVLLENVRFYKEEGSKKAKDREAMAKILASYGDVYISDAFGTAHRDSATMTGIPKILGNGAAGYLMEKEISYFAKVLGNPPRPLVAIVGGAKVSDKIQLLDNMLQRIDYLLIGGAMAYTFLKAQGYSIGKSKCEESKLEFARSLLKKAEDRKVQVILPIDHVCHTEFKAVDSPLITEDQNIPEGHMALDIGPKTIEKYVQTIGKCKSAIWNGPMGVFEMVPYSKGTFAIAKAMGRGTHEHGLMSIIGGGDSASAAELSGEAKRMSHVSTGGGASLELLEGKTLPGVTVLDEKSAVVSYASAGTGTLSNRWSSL
Outline: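 Inhibition of the enzyme is judged by a Kinase-Glo Plus luminescent signal following a one-hour incubation at room temperature. Because 1,3-BPG is unstable, it is made in situ by GAPDH at 100nM final; no-PGK wells define the baseline.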

[3] = molecular target: phosphoglycerate mutase (Leishmania major) (UniProt Q4Q090); assay: qHTS Validation Assay to Find Inhibitors of Phosphoglycerate Mutase (AID 504548); also: series mostly up to about 58 µM; % is scaled to controls: 0 for no effect and ±100 for the full control effect
Chain of phosphoglycerate mutase (Leishmania major) (Q4Q090 1-553): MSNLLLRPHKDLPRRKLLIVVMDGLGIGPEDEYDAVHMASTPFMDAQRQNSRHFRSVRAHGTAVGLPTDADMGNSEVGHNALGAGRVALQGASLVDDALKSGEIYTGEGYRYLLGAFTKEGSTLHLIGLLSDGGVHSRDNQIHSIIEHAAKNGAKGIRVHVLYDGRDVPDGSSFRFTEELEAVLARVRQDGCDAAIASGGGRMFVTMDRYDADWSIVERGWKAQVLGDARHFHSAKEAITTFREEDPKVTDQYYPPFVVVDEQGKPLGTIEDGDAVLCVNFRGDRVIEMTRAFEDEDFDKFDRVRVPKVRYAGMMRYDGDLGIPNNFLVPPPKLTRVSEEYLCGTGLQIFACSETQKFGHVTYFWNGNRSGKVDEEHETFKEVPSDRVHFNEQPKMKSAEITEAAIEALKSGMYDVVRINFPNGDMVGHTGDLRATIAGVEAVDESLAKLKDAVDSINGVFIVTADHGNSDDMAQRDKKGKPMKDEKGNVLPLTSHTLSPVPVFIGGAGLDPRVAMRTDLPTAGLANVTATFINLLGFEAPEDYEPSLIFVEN
Outline: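 Luminescent end-point read-out via Kinase-GloPlus after a 10-minute development. Reaction: 1.25nM Leishmania major PGAM with substrate and compound, 45 minutes at room temperature in TEA buffer (pH 7.6) with MgCl2 and Tween-20.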

[4] = qHTS for Inhibitors of ATXN expression: Validation of Cytotoxic Assay (AID 588349); also: % is scaled to controls: 0 for no effect and ±100 for the full control effect
Outline: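 Read-out: ATP-based luminescence (CellTiter Glo) reflecting viability of HEK293 cells after 72 hr incubation at 37 degrees C with a concentration series of each compound.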

[5] = qHTS for Inhibitors of ATXN expression: Validation (AID 588378); also: nearly all actives have a fitted effect of over 75% in size; also: potency is read from the fitted curve at half-maximal effect
Outline: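 Luminescence from an ATXN2-FFLuc reporter in HEK293 cells served as read-out after 24 h compound treatment at 37 degrees C; CellTiter-Fluor fluorescence was recorded first to assess viability.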

[6] = molecular target: Ubiquitin carboxyl-terminal hydrolase 1 (Homo sapiens) (UniProt O94782); assay: Inhibitors of USP1/UAF1: Pilot qHTS (AID 504865); also: nearly all actives have a fitted effect of over 35% in size; also: potency is read from the fitted curve at half-maximal effect
Chain of Ubiquitin carboxyl-terminal hydrolase 1 (Homo sapiens) (O94782 whole entry, looked up): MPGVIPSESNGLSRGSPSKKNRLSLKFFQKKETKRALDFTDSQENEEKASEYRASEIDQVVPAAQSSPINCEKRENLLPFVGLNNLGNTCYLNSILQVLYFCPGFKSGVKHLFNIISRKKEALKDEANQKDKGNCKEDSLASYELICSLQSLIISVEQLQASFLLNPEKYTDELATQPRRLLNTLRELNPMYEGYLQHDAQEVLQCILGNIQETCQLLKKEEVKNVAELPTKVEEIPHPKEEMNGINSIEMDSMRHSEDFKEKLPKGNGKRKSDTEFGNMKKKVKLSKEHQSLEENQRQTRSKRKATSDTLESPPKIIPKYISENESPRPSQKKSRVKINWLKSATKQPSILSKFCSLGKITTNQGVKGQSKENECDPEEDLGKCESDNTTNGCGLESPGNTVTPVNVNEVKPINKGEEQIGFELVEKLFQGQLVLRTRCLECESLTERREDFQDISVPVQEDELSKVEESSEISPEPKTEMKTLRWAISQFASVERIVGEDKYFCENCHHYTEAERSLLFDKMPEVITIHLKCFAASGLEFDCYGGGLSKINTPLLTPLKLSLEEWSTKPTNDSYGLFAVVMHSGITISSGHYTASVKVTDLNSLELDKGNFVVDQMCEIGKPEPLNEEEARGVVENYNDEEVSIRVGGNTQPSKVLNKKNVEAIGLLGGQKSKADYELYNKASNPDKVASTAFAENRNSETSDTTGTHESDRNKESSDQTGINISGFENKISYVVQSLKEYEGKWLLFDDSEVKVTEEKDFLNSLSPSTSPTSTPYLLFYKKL
Outline: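 USP1/UAF1 complex (1nM) preincubated with compound 15 min at room temperature, then Ub-Rho substrate (150nM final) added. Fluorescence read kinetically at 480/540 nm, 6 reads every 60 seconds. Buffer: 50mM HEPES pH 7.8, 0.5mM EDTA, 0.1 mg/ml BSA, 1mM TCEP, 0.01% Tween-20.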

[7] = molecular target: Glucocorticoid receptor (Homo sapiens) (UniProt P04150); assay: qHTS assay for small molecule agonists of glucocorticoid receptor signaling (AID 588532; active = well fitted curve in the direction sought with a large enough effect in the signal ratio, with a control signal flat; the % refers to the signal ratio;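 also: 100% = dexamethasone at 0.1 µM and 0% = DMSO only wells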); details: HeLa MMTV-bla, beta-lactamase ratio, agonist, 18 h; stronger effect = higher value; percent of dexamethasone control, DMSO zero
Chain of Glucocorticoid receptor (Homo sapiens) (P04150 whole entry, looked up): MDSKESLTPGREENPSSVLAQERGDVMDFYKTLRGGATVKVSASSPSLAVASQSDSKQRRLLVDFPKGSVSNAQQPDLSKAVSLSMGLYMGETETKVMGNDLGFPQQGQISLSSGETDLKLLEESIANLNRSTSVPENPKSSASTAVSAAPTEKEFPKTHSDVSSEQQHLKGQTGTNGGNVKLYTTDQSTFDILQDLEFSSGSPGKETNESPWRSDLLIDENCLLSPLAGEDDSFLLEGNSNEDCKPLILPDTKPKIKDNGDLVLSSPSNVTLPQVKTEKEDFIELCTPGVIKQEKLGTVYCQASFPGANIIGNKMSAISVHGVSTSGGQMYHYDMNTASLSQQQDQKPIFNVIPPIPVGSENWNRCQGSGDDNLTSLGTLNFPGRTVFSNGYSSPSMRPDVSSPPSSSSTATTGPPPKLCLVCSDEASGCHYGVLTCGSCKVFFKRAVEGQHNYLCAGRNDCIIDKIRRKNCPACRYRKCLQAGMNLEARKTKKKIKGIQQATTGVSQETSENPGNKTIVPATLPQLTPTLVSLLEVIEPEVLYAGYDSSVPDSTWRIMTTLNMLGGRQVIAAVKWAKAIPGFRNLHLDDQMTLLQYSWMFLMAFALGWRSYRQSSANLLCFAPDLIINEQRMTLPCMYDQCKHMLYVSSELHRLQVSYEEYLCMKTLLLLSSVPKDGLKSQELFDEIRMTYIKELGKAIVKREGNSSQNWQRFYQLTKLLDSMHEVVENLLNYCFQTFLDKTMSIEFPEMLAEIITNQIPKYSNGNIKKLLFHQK
Outline: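 Quantitative HTS using CellSensor MMTV-bla HeLa cells in charcoal/dextran-treated serum; compounds tested up to 92 uM. After 18 h at 37 C, CCF4 dye reported reporter induction.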

[8] = molecular target: Glucocorticoid receptor (Homo sapiens) (UniProt P04150); assay: qHTS assay for small molecule antagonists of glucocorticoid receptor signaling (AID 588533; active = well fitted inhibition curve with a large enough effect in the signal ratio, with a control signal flat, not every such curve was filed as active; the % refers to the signal ratio;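 also: cells stimulated with 2 nM dexamethasone as agonist; % is scaled to controls: 0 for no effect and ±100 for the full control effect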)
Outline: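 Antagonist-mode qHTS: compound titrations added to GRE-bla HeLa cells, then dexamethasone 2 nM final; 18 h, 37 C. CCF4 FRET fluorescence normalized to dexamethasone and DMSO; IC50 from Hill fit.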

[9] = qHTS assay for small molecule antagonists of peroxisome proliferator-activated receptor delta signaling (AID 588535; active = well fitted inhibition curve with a large enough effect in the signal ratio, with a control signal flat, not every such curve was filed as active; the % refers to the signal ratio;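 as to max response: cells co-treated with a PPAR-delta agonist as stimulator during compound exposure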); details: HEK293T PPARd-UAS-bla, beta-lactamase FRET ratio, 18 h; 460 nm channel
Outline: (§1)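 HEK293T PPAR-delta-UAS-bla cells, 4000/well, 2% charcoal/dextran FBS; 5 h 37 C; cpd titration; 18 h 37 C; CCF4 2 h RT; FI 460/530 nm; Hill fit → IC50, efficacy.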

[10] = molecular target: Peroxisome proliferator-activated receptor delta (Homo sapiens) (UniProt Q03181); assay: as above
Chain of Peroxisome proliferator-activated receptor delta (Homo sapiens) (Q03181 whole entry, looked up): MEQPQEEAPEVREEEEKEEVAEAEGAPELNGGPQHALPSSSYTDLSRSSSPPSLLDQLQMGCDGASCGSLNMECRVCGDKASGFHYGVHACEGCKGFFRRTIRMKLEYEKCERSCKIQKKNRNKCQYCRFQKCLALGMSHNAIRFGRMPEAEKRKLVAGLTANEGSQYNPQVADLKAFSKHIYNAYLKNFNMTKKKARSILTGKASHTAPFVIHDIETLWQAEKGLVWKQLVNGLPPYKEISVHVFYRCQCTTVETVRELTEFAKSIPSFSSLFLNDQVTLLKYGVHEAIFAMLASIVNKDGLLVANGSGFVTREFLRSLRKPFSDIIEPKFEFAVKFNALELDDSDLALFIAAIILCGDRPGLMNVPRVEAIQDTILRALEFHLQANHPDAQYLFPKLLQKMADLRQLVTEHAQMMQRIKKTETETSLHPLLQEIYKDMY
Outline: as §1

[11] = molecular target: Peroxisome proliferator-activated receptor gamma (Homo sapiens) (UniProt P37231); assay: qHTS assay for small molecule agonists of peroxisome proliferator-activated receptor gamma signaling (AID 588536; active = well fitted curve in the direction sought with a large enough effect in the signal ratio, with a control signal flat, not every such curve was filed as active; the % refers to the signal ratio;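 also: 0% = DMSO basal wells and 100% = rosiglitazone at 2 µM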)
Outline: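 Test agents, titrated, stimulated HEK293 UAS-bla cells overnight (16 h, 37 C). Substrate CCF4 was then added for two hours at room temperature before fluorescence reading.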

[12] = molecular target: Peroxisome proliferator-activated receptor gamma (Homo sapiens) (UniProt P37231); assay: qHTS assay for small molecule antagonists of peroxisome proliferator-activated receptor gamma signaling (AID 588537; active = well fitted inhibition curve with a large enough effect in the signal ratio, with a control signal flat, not every such curve was filed as active; the % refers to the signal ratio; also: potency is read from the fitted curve at half-maximal effect)
Outline: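 Antagonist mode, beta-lactamase reporter in HEK293; charcoal/dextran FBS 1%; 3000 cells/well, 37 C 6-6.5 h; cpd titration + rosiglitazone 50 nM final, 16 h 37 C; CCF4, 2 h RT; 460/530 nm; Hill fit → IC50, efficacy.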

[13] = molecular target: Vitamin D3 receptor (Homo sapiens) (UniProt P11473); assay: qHTS assay for small molecule antagonists of vitamin D receptor signaling (AID 588541; calls by dose curve;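 also: receptor activated by calcitriol during compound treatment; series mostly up to about 77 µM; % is scaled to controls: 0 for no effect and ±100 for the full control effect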)
Chain of Vitamin D3 receptor (Homo sapiens) (P11473 whole entry, looked up): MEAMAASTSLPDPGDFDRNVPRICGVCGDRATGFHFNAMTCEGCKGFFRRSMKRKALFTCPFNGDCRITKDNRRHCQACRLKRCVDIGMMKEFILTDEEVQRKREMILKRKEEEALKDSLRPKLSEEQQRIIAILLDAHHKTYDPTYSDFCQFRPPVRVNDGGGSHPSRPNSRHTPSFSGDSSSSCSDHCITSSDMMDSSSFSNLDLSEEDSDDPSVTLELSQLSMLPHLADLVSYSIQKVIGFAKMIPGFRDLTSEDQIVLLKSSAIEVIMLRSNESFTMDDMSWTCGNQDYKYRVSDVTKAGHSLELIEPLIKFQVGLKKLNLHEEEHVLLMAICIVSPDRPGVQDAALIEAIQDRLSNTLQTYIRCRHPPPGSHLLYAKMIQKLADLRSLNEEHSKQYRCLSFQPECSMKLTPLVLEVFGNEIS
Outline: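 Antagonist-mode beta-lactamase reporter assay: HEK293T VDR-UAS-bla cells were exposed to titrated compound alongside 1-alpha,25-dihydroxyvitamin D3 at 3 nM final for 16 h. Values were normalized to the 50 nM agonist control and DMSO basal, with IC50 and efficacy from Hill equation fits.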

[14] = molecular target: Vitamin D3 receptor (Homo sapiens) (UniProt P11473); assay: qHTS assay for small molecule agonists of vitamin D receptor signaling (AID 588543; calls by dose curve;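 also: 0% = DMSO basal and 100% = reference agonist control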)
Outline: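 GeneBLAzer VDR-UAS-bla HEK293T cells in 2% charcoal-stripped FBS medium were dosed with compound titrations for 16 h at 37 °C; CCF4 β-lactamase readout (405 nm ex, 460/530 nm em). EC50 and efficacy from Hill fits, normalized to 50 nM calcitriol (100%) and DMSO (0%).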

[15] = qHTS assay for small molecule agonists of retinoid X receptor alpha signaling (AID 588544); details: HEK293T RXRa-UAS-bla, beta-lactamase reporter, 18 h; 530 nm emission
[16] = molecular target: DNA dC->dU-editing enzyme APOBEC-3G (Homo sapiens) (UniProt Q9HC16); assay: qHTS for inhibitors of Vif-A3G interactions: Validation (AID 588379); also: 0% is about no effect
Outline: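 HeLa cells stably expressing Vif and A3G-eYFP, 700 cells/well, incubated overnight at 37 deg C, then exposed to compound overnight at 37 deg C. Inhibition of Vif-mediated degradation read as increased yellow fluorescence (Ex 488/Em 500-530) by laser-scanning cytometry.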

[17] = molecular target: Estrogen receptor (Homo sapiens) (UniProt P03372); assay: qHTS assay for small molecule antagonists of estrogen receptor alpha signaling (AID 588513; active = well fitted curve in the direction sought with a large enough effect in the signal ratio, with a control signal flat, not every such curve was filed as active; the % refers to the signal ratio; also: % is scaled to controls: 0 for no effect and ±100 for the full control effect)
Outline: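 ER-alpha-UAS-bla GripTite HEK 293 cells in medium with 2% charcoal/dextran-treated FBS were preincubated 4 h at 37 C, dosed with compound (1:2 titration), stimulated with 0.5nM 17-beta-estradiol for 18 h, then read by CCF4 beta-lactamase fluorescence.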

[18] = molecular target: Bile acid receptor (Homo sapiens) (UniProt Q96RI1); assay: qHTS assay for small molecule antagonists of farnesoid X receptor signaling (AID 588526; calls by dose curve; also: % is scaled to controls: 0 for no effect and ±100 for the full control effect)
Chain of Bile acid receptor (Homo sapiens) (Q96RI1 whole entry, looked up): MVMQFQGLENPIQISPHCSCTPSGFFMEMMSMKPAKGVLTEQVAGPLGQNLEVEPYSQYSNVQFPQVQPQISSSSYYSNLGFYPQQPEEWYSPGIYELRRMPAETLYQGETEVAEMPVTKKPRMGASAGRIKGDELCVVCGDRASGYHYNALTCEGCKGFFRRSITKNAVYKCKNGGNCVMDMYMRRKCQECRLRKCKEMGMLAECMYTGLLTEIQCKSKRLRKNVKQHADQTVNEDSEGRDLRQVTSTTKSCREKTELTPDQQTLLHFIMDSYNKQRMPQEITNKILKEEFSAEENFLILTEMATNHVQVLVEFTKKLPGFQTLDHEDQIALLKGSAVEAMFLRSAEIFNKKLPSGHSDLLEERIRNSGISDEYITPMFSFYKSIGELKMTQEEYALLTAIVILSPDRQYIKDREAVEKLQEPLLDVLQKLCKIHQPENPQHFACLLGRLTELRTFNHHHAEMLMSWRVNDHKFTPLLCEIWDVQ
Outline: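 Beta-lactamase reporter antagonist mode: HEK293T FXR-UAS-bla cells, titrated compound, CDCA stimulation, 16 h 37 C, CCF4 dye 2 h RT. Data normalized to CDCA 50 uM and DMSO; Hill-fit IC50.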

[19] = molecular target: Androgen receptor (Homo sapiens) (UniProt P10275); assay: qHTS assay for small molecule antagonists of androgen receptor signaling (AID 588516; active = well fitted curve in the direction sought with a large enough effect in the signal ratio, with a control signal flat, not every such curve was filed as active; the % refers to the signal ratio; also: % is scaled to controls: 0 for no effect and ±100 for the full control effect)
Chain of Androgen receptor (Homo sapiens) (P10275 whole entry, looked up): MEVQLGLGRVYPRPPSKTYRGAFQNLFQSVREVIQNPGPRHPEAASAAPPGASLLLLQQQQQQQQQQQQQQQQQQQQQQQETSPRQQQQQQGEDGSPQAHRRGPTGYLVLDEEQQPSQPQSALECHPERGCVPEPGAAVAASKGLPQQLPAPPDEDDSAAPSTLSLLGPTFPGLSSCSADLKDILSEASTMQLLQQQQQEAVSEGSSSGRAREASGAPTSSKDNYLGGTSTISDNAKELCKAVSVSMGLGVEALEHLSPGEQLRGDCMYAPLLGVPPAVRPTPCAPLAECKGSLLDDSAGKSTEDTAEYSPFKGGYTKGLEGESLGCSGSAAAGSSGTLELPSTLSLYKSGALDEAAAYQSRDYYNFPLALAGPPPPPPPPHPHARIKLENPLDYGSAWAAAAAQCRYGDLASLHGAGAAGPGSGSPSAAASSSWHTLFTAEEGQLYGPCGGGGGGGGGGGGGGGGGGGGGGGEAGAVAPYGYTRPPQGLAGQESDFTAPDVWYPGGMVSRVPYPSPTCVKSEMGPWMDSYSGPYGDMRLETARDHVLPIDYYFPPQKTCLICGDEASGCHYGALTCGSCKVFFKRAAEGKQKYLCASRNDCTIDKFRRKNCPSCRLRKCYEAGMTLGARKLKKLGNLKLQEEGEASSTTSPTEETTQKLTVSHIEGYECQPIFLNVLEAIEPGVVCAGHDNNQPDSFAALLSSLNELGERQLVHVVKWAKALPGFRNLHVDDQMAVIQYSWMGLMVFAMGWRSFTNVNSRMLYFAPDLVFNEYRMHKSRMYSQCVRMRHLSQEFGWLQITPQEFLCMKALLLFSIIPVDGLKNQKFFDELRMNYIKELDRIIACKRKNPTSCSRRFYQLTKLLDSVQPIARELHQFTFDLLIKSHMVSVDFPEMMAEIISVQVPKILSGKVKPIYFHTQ
Outline: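 AR-UAS-bla-GripTite HEK 293 cells (2000/well, 5 h at 37 C) received compound titrations, then R1881 at 10 nM final; after 16 h at 37 C, CCF4 dye 2 h RT, beta-lactamase fluorescence read; IC50 from Hill fits.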

[20] = molecular target: Androgen receptor (Homo sapiens) (UniProt P10275); assay: qHTS assay for small molecule agonists of androgen receptor signaling (AID 588515; active = well fitted curve in the direction sought with a large enough effect in the signal ratio, with a control signal flat; the % refers to the signal ratio; also: % is scaled to controls: 0 for no effect and ±100 for the full control effect); details: AR-UAS-bla HEK293, beta-lactamase ratio, agonist 16 h; stronger effect = higher value
Outline: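 EC50 and efficacy came from Hill fits of titrations (up to 92 uM) normalized to 30 nM R1881 as 100% and DMSO as 0%. Compound exposure was 16 h at 37 C on AR-UAS-bla HEK293 cells, with a 405/460/530 nm CCF4 fluorescence read.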

CN1C2CCC1CC(OC(=O)C(CO)c1ccccc1)C2 (stereo not given)
inactive: Potency [1] | Potency [2] | outcome [3] | outcome [4] | Potency [5]

CC(C)NCC(O)c1ccc(O)c(O)c1 (stereo not given)
4.84% and 9.19%: max response [9]
-7.52% and -0.93%: max response [15]
inactive: Potency [1] | Potency [2] | Potency [6] | Potency [5] | activation [7] -1.74% | Potency [8] | outcome [10] | outcome [11] | Potency [12] | outcome [13] | outcome [14]

CN(C)CCCN1c2ccccc2CCc2ccc(Cl)cc21
inactive: Potency [1] | Potency [2] | Potency [6] | outcome [16]

COc1cc2nc(N3CCN(C(=O)C4COc5ccccc5O4)CC3)nc(N)c2cc1OC (stereo not given)
inactive: Potency [1] | Potency [2] | outcome [3] | Potency [5]

Cn1c(=O)c2[nH]cnc2n(C)c1=O
inactive: Potency [1] | Potency [2] | outcome [3] | outcome [4] | Potency [5] | outcome [17] | Potency [18] | outcome [11]
-12.6%: max response [15]

NC12CC3CC(CC(C3)C1)C2
inactive: Potency [1] | Potency [6] | outcome [4] | Potency [5]

Cn1c(=O)c2c(ncn2C)n(C)c1=O
-3.75% and 14.5%: max response [15]
inactive: Potency [1] | Potency [6] | outcome [4] | Potency [5] | outcome [16] | activation [7] -1.83% | Potency [8] | outcome [11] | Potency [12]

Cc1ccc(-c2cc(C(F)(F)F)nn2-c2ccc(S(N)(=O)=O)cc2)cc1
inactive: outcome [17]

COc1cc2nc(N3CCN(C(=O)c4ccco4)CC3)nc(N)c2cc1OC
inactive: Potency [1] | Potency [2] | outcome [3] | outcome [16]

Clc1ccccc1C(c1ccccc1)(c1ccccc1)n1ccnc1
inactive: Potency [1] | Potency [2] | outcome [3]
active: Potency [5] 25.1 µM

Cn1ccc2cc3c(cc21)CCN3C(=O)Nc1cccnc1
inactive: Potency [1] | Potency [2] | outcome [3] | outcome [4] | Potency [5] | outcome [16]

CN1CCN2c3ccccc3Cc3ccccc3C2C1 (stereo not given)
inactive: Potency [1] | Potency [6] | outcome [4]

CC[N+](CC)(CC)CCOc1cccc(OCC[N+](CC)(CC)CC)c1OCC[N+](CC)(CC)CC
inactive: Potency [1] | Potency [2] | outcome [3] | outcome [4] | Potency [5]

CS(=O)(=O)Nc1ccc([N+](=O)[O-])cc1Oc1ccccc1
inactive: Potency [1] | Potency [6] | Potency [5]

CC(C)(C)C(=O)Oc1ccc(S(=O)(=O)Nc2ccccc2C(=O)NCC(=O)O)cc1
inactive: Potency [6]

O=c1c(O)c(-c2ccc(O)c(O)c2)oc2cc(O)cc(O)c12
inactive: outcome [3] | outcome [4] | Potency [5] | outcome [16]

CCCCc1oc2ccccc2c1C(=O)c1cc(I)c(OCCN(CC)CC)c(I)c1
inactive: Potency [2] | outcome [3]

CCOC(=O)Nc1ccc(NCc2ccc(F)cc2)nc1N
inactive: outcome [3] | outcome [4] | Potency [5]

CN(C)CCOC(c1ccccc1)c1ccccc1
inactive: Potency [1] | Potency [2] | outcome [3] | outcome [4] | outcome [19] | activation [7] -3.72% | Potency [8]

OCCN(CCO)c1nc(N2CCCCC2)c2nc(N(CCO)CCO)nc(N3CCCCC3)c2n1
active: Potency [6] 31.6 µM and 22.4 µM
inactive: Potency [2] | outcome [3] | Potency [5] | outcome [16]

C[C@](N)(Cc1ccc(O)c(O)c1)C(=O)O
-4.18%: max response [9]
inactive: Potency [1] | Potency [6] | outcome [16] | outcome [10] | outcome [11] | Potency [12] | outcome [13] | outcome [14]
active: Potency [2] 2.13 µM
-1.09%: max response [15]

CN(Cc1cnc2nc(N)nc(N)c2n1)c1ccc(C(=O)N[C@@H](CCC(=O)O)C(=O)O)cc1
active: Potency [12] 0.447 µM
inactive: Potency [2] | outcome [3] | Potency [6] | outcome [4] | Potency [5] | outcome [16] | activation [20] 0.214%

CN(CCOc1ccc(NS(C)(=O)=O)cc1)CCc1ccc(NS(C)(=O)=O)cc1
inactive: Potency [6]

COc1cc2c(c(OC)c1OC)-c1ccc(OC)c(=O)cc1[C@@H](NC(C)=O)CC2
inactive: Potency [1] | Potency [2] | outcome [3] | outcome [4] | Potency [5] | outcome [16] | activation [20] -5.98% and 0.799% and 0.899% | outcome [14]

CC(=O)OCC(CCn1cnc2cnc(N)nc21)COC(C)=O
inactive: Potency [6]

CC(COc1ccccc1)N(CCCl)Cc1ccccc1 (stereo not given)
23% and 19%: max response [15]
inactive: Potency [1] | Potency [2] | outcome [3] | outcome [4] | Potency [5] | Potency [8] | outcome [11] | outcome [13] | outcome [14]

Nc1c2c(nc3ccccc13)CCCC2
inactive: Potency [2] | outcome [3] | Potency [6] | outcome [4] | outcome [16] | outcome [17] | outcome [11]

Cc1cnc(C(=O)NCCc2ccc(S(=O)(=O)NC(=O)NC3CCCCC3)cc2)cn1
inactive: Potency [1] | Potency [2] | outcome [3] | outcome [4] | Potency [5]

Cc1cn([C@H]2C[C@H](N=[N+]=[N-])[C@@H](CO)O2)c(=O)[nH]c1=O
inactive: Potency [2] | outcome [3] | Potency [6] | outcome [4] | Potency [5] | outcome [17] | Potency [18] | activation [7] -3.02% and 6.31% | Potency [8] | outcome [10] | outcome [11] | Potency [12] | outcome [13] | outcome [14]
16%: max response [9]
27.7% and 12.8%: max response [15]

CS(=O)(=O)CCNCc1ccc(-c2ccc3ncnc(Nc4ccc(OCc5cccc(F)c5)c(Cl)c4)c3c2)o1
inactive: Potency [6]

COc1ccc(CCN(C)CCCC(C#N)(c2ccc(OC)c(OC)c2)C(C)C)cc1OC (stereo not given)
inactive: Potency [1] | Potency [2] | outcome [3] | outcome [16]

CC[C@@]1(O)C(=O)OCc2c1cc1n(c2=O)Cc2cc3c(CN(C)C)c(O)ccc3nc2-1
active: Potency [6] 79.4 µM
